For 91 compounds, inhibition results are on record in PubChem BioAssay AID1347056 (Sanford-Burnham Center for Chemical Genomics, 2019).

Where “and” joins values, the source holds several entries; their conditions need not be identical. Equal entries are not always repeated. Hit rate of the full screen: of about 360,000 compounds, about 3,600 (1%) were called active. The sample holds actives, similar compounds and a random draw of the others, so the mix is not that of the screen.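 Rule for the calls: active = compounds whose plate-normalised and pattern-corrected inhibition of the luciferase reporter signal at the single screening dose is 50% or more; inactive = the rest.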

One may read the inhibition as the relative decrease from the control value, in per cent.

The nature of the assay: TROY pathway blockers in reporter cells – Q293 LMP1-TROYcd cells, NF-kB luciferase, uHTS, primary screen (AID 1347056). Conditions: 4 h, at 10 µM, active compounds read high.
In the case of `C#C[C@]1(O)CC[C@H]2[C@@H]3CCC4=CC(=O)CC[C@@H]4[C@H]3CC[C@@]21CC`, the inhibition is -7.9% (inactive) and -4.22% (inactive).

Take `CCCc1ccc(-c2c(C)sc(NC(=O)c3ccnn3C)c2C#N)cc1`: the inhibition was 61.4% (active).

With `COc1ccc(-c2noc(CNC(=O)C(C)Oc3ccccc3)n2)cc1` (stereo unspecified), the inhibition is -22.8% (inactive). For the compound `CCCCCCCNc1nc(Cl)nc(NCCO)n1`, the inhibition is 4.41% (inactive). For `Cc1ccc(CNCc2ccc3c(c2)OCO3)c(C)c1`, the inhibition is -5.84% (inactive). Under `O=C(NN=Cc1ccc2c(c1)CCC2)c1ccccc1O` stands -55% (inactive).

Regarding `COc1cccc(C(=O)N2CCC(n3nccc3NC(=O)C3CCOC3)CC2)c1` (stereo unspecified), the inhibition was -1.36% (inactive). Under `COc1ccccc1NC(=O)N1CCCC1C(=O)NCc1cccs1` (stereo unspecified) stands 7.15% (inactive); under `CCCCC(=O)Nc1c2c(nn1-c1ccc([N+](=O)[O-])cc1)CS(=O)(=O)C2`, -5.93% (inactive). Under `NC(=O)c1cc(S(=O)(=O)N2CCCC2)ccc1OCc1ccc(F)cc1` stands -16.9% (inactive). As for `Cc1ccc(-c2csc(NC(=O)Cn3[nH]c(=O)c4ccccc4c3=O)n2)cc1`, the inhibition is 55.9% (active). Consider `CC(CNc1ccc([N+](=O)[O-])c2cccnc12)Nc1c([N+](=O)[O-])cc(C(F)(F)F)cc1[N+](=O)[O-]` (stereo unspecified), for which the inhibition was 9.66% (inactive). Under `COc1ccc(C(=O)Nc2c(N)nc(SCC(=O)Nc3ccc(C(C)=O)cc3)[nH]c2=O)cc1` stands -11% (inactive). Under `CSCCNCc1cn(-c2ccc(F)cc2F)nc1-c1ccccc1C` stands 1.03% (inactive); under `CC(=O)Nc1nc2c(s1)C(=O)NCC(C)(C)C2`, 16.5% (inactive). For the compound `COc1ccc(NC(=O)CSCc2ccc([N+](=O)[O-])cc2)cc1OC`, the inhibition is -16.9% (inactive). Under `CCOCCCNC(=S)N1CCC(NC(=O)C2CCCCC2)CC1` stands 10.6% (inactive); under `Cc1cccc(C(=O)Nc2ccccc2-c2nnn(CC(=O)Nc3ccc4c(c3)OCCO4)n2)c1`, 6.18% (inactive). As to `C/C(=N\Nc1nc(Nc2ccccc2)nc(N2CCOCC2)n1)c1cccs1`, the inhibition was -8.45% (inactive). As to `COC(=O)Cc1cc(=O)oc2c(C)c(O)ccc12`, the inhibition is 11.1% (inactive). Under `CN(CC(=O)Nc1ccc(Cl)c(C(F)(F)F)c1)C(=O)CCC(=O)c1ccccc1` stands 29.4% (inactive); under `CN(C(=O)COc1ncnc2c1cnn2-c1ccccc1)C1CCCCC1`, 11.5% (inactive); under `O=C(NCc1ccccc1CN1CCCC1)C1CCN(S(=O)(=O)c2ccc(Cl)cc2)CC1`, 4.08% (inactive). In the case of `CC(Sc1nncn1C)C(=O)Nc1cc(C(F)(F)F)ccc1N1CCOCC1` (stereo unspecified), the inhibition is -8.48% (inactive). Regarding `CC(=O)c1ccc(N2CCN(S(=O)(=O)c3ccc4c(c3)CC(=O)N4C)CC2)cc1`, the inhibition is -27.6% (inactive). Under `CCOC(=O)CN(C)S(=O)(=O)c1ccc(-c2cc(C(=O)OC)sc2C(F)(F)F)cc1` stands 87.2% (active); under `C=CCN(c1ccccc1C(=O)NCC(=O)OCC)S(=O)(=O)c1ccc(C)cc1`, 1.62% (inactive); under `CCC1Oc2ccccc2N(CC(=O)NCCCN2CCN(CC)CC2)C1=O` (stereo unspecified), 1.63% (inactive). Under `Cc1ccc(CC(=O)Nc2cccc(C#N)c2)cc1` stands 5.18% (inactive). Under `Cc1cccc(C(=O)OC(C)CN2CCN(C)CC2)c1` (stereo unspecified) stands 58% (active); under `COc1cccc(N=c2oc3c(C)ncc(CO)c3cc2C(N)=O)c1`, -39.2% (inactive). As for `O=C(COc1ccc(Br)cc1F)NCC1(N2CCCCC2)CCCCC1`, the inhibition is -6.39% (inactive). Under `Cc1ccc2c(c1)N(CC(=O)N1CCCC(C)C1)C(=O)CO2` (stereo unspecified) stands -0.08% (inactive). Under `CCOc1cc(/C=N/NC(=O)OC)ccc1OCCSc1ccc(Cl)cc1` stands 14.9% (inactive); under `CCOC(=O)N1CCN(Cc2nc3ccc([N+](=O)[O-])cc3c(=O)n2-c2cccc(OC)c2)CC1`, 5.96% (inactive).

On to `CC(=O)c1cc(NC(=O)c2ccccc2)c(=O)oc1/C=C/N(C)C`, for which the inhibition is 7.35% (inactive). For the compound `COc1ccc(C(C#N)=C2C=CC(=NO)c3ccccc32)cc1`, the inhibition was 69.6% (active). For `COc1ccc(CNc2nnnn2C)cc1`, the inhibition was -13.4% (inactive). As to `Cc1ccccc1C(=O)Nc1cccc(-c2nnc(SCC(=O)O)n2C)c1`, the inhibition is 18.5% (inactive). Under `O=C(COc1ccc2c3c(c(=O)oc2c1)CCC3)NC1CCCCC1` stands -1.91% (inactive); under `Cc1c(C)n(Cc2ccc(Cl)cc2)c2ccc(C(=O)NCCCN3CCOCC3)cc12`, -9.92% (inactive).

On to `CN1CCN(c2ccncc2S(=O)(=O)N2CCCC2)CC1`, for which the inhibition was -13.2% (inactive). For the compound `COC(=O)[C@@]1(Sc2ccc(C)cc2)CC(=O)N(c2cccc(SC)c2)[C@@H]1c1ccccc1`, the inhibition was -0.08% (inactive). On to `CCN(CCCNC(=O)CCn1c(=O)[nH]c2ccsc2c1=O)c1ccccc1`, for which the inhibition is 0.42% (inactive). Consider `Cc1noc(C)c1COC(=O)COc1ccc(-c2ccccc2)cc1`, for which the inhibition was 4.68% (inactive). Under `Cc1cnc(CN(C)C(=O)CC2C(=O)NCCN2Cc2cccc(F)c2F)[nH]1` (stereo unspecified) stands 3.88% (inactive).

Turning to `Cc1sc(NC(=O)C2=COCCO2)c(C#N)c1C`, the inhibition is -29.2% (inactive). As for `Cc1ccccc1OCCC(=O)OCC(=O)NCCc1ccc(S(N)(=O)=O)cc1`, the inhibition was 0.01% (inactive). `C=CCN(CC=C)S(=O)(=O)c1ccc(C(=O)Nc2nc3c(s2)CCc2ccccc2-3)cc1`: the inhibition was 4.01% (inactive). In the case of `Cc1cc(Cl)c(S(=O)(=O)N(C)C)cc1OCC(N)=O`, the inhibition is 0.31% (inactive).

In the case of `CC[C@@H]1Cc2cc(O)ccc2C2=C1c1ccc(O)cc1C[C@H]2CC`, the inhibition is 59.9% (active).

Consider `O=C(N/N=C/c1ccsc1)c1cc(O)cc(O)c1`, for which the inhibition was -3.65% (inactive). For the compound `CCCCNC(=O)C[C@@H]1C[C@@]2(C(=O)OCC)CCC=C2N(Cc2ccco2)C1=O`, the inhibition is 1.34% (inactive). Take `O=C(CN(Cc1ccccc1)C(=O)CCC(=O)Nc1ccccn1)NCCc1ccccc1`: the inhibition was -13.3% (inactive).

Take `O=C(Cn1c(-c2cscn2)nc2ccccc21)Nc1ccc(Cl)cc1`: the inhibition is 6.66% (inactive). Under `COc1ccccc1OCCNc1cc(N2CCOCC2)ccc1[N+](=O)[O-]` stands -25% (inactive); under `COc1ccc(-n2ncc3c(N4CCCc5ccccc54)ncnc32)cc1`, 62.1% (active); under `Cn1c(=O)c2cc(S(=O)(=O)NCCC(=O)Nc3ccc(F)cc3F)ccc2n(C)c1=O`, -2.05% (inactive).

For `CSc1nc(N(C)NC(=O)c2cccc(C)c2)c2ccccc2n1`, the inhibition is 25.9% (inactive). In the case of `CC(=O)Nc1cncc(-c2ccccc2CO)n1`, the inhibition is -15.3% (inactive). Under `Cc1ccc(NC(=O)C2CC(=O)N(c3ccc4c(c3)OCCO4)C2)cc1S(=O)(=O)N1CCCCCC1` (stereo unspecified) stands 29.1% (inactive); under `CCc1ccc(C(CNc2nc(C(F)(F)F)nc3ccccc23)N(C)C)cc1` (stereo unspecified), 4.28% (inactive); under `CC1CC(C)CN(CCOc2cccc3ccccc23)C1` (stereo unspecified), 6.96% (inactive).

Turning to `O=C(O)c1ccc2c(=O)n3c(nc2c1)/C(=C/c1ccc(OC(F)F)cc1OC(F)F)CC3`, the inhibition is 1.62% (inactive). Regarding `O=C(NCCN1CCOCC1)c1ccc(/C=C2\Sc3ccccc3N(Cc3ccc(F)cc3)C2=O)cc1`, the inhibition is 51% (active).

As for `Cc1ccc(C(O)c2ncc(-c3ccccc3F)[nH]2)cc1F` (stereo unspecified), the inhibition was -21.9% (inactive). With `CSc1ccccc1C(=O)Nc1cccc(C(C)=O)c1`, the inhibition is 8.76% (inactive). `COc1ccc(-c2cc(C(F)(F)F)nc(S(C)(=O)=O)n2)cc1OC`: the inhibition was 55% (active). Consider `O=C(Nc1ccc(Br)c2cccnc12)c1ccc(Cn2cc([N+](=O)[O-])cn2)o1`, for which the inhibition is -32.5% (inactive). Under `O=C(CN1C(=O)c2ccccc2S1(=O)=O)N1CCc2ccccc21` stands 89.1% (active); under `CCc1cccc(CC)c1NC(=S)NCc1ccc2[nH]c(C)cc2c1`, -11.8% (inactive). As for `O=C(O)CN1c2cccc3cccc(c23)S1(=O)=O`, the inhibition was 18% (inactive).

As for `Cc1ccc(C(=O)Nc2ccc3c(c2)OCCO3)cc1S(=O)(=O)N1CCOCC1`, the inhibition is -52% (inactive). As to `Cc1cccc(CC(=O)N2CCN=C2SCc2ccc([N+](=O)[O-])cc2)c1`, the inhibition is -7.77% (inactive).

On to `CC(=O)Nc1cccc(-c2cc(NC=O)c3ncc(-c4ccc(F)c(Cl)c4)n3c2)c1`, for which the inhibition is 83.1% (active).

As for `Cc1ccc(CS(=O)Cc2ccc(C(=O)N3CCOCC3)o2)cc1` (stereo unspecified), the inhibition is -4.44% (inactive).

For the compound `Cc1cc(Nc2cccc(C)c2C)n2ncnc2n1`, the inhibition was 3.52% (inactive). Under `c1c2c(cc3sc(N4CCCCC4)nc13)OCCO2` stands 72.6% (active); under `CN(Cc1cn(Cc2ccc(C(F)(F)F)cc2)nn1)C1CN(Cc2cn(Cc3ccc(C(F)(F)F)cc3)nn2)S(=O)(=O)C1` (stereo unspecified), 14.4% (inactive); under `O=C(Cc1coc2ccc3ccccc3c12)NCc1cccs1`, -38.6% (inactive).

Take `CSc1ncnc2c1ncn2CC(=O)C1CCC2C3CCC4=CC(=O)CCC4(C)C3CCC12C` (stereo unspecified): the inhibition was 76.2% (active). In the case of `COc1ccc(Nc2ncnc3ccc(Br)cc23)c(OC)c1`, the inhibition was 84.4% (active).

On to `CN(C)c1nc(=Nc2cccc(Cl)c2)ss1`, for which the inhibition is -31.5% (inactive).

For `CC1=C(C)CC(C(=O)NNC(=O)c2csc3c2CCC(C(C)(C)C)C3)C(C(=O)O)C1` (stereo unspecified), the inhibition is -0.5% (inactive). With `CC(C)CCN1C(=O)c2ccc(C(=O)Nc3cccc(S(N)(=O)=O)c3)cc2C1=O`, the inhibition is 63.2% (active). With `O=C(CSC(=S)N1CCOCC1)c1ccccc1`, the inhibition was 50.2% (active).

For `O=C1CSC(=S)N1c1ccc(O)cc1`, the inhibition was 50.1% (active).

For `O=C(COC(=O)c1ccncc1)c1ccccc1`, the inhibition was -18.8% (inactive). Under `Cc1ccc2nc(-c3ccc(Br)cc3)cn2c1` stands 71.4% (active). Consider `CCC(CC)C(=O)Nc1ccc(S(=O)(=O)Nc2nccs2)cc1`, for which the inhibition was -15.5% (inactive). Under `COc1ccc(-c2nc(-c3ccccc3)no2)c(OC)c1` stands 72.5% (active).
